{"source": "PubChem BioAssay (NCATS)", "note": "Results filed as inconclusive are left out. Where a call stands in place of a potency, no number is given. Calls of active or inactive are those of the source. Calls come from the whole dose curve; tested in HEK293 reporter line. Note: nearly all actives have a fitted effect of over 80% in size. Potency is the fitted concentration of half-maximal effect.", "data": [{"assay": "qHTS for Inhibitors of the Functional Ribonucleoprotein Complex (vRNP) of Lassa (LASV) Arenavirus: Viability assay - alamar blue signal for LASV Primary Screen (AID 1347083)", "settings": "cell viability, alamar blue fluorescence (LASV minigenome counter-screen); series mostly up to 57.5 µM", "values": [{"smiles": "COc1c2ccoc2c(OC[C@@H](O)C(C)(C)O)c2oc(=O)ccc12", "Potency": "inactive"}, {"smiles": "NC(=O)Nc1ccc(Cl)c(Cl)c1", "Potency": "inactive"}, {"smiles": "Cn1c(=O)c2nncnc2n(C)c1=O", "Potency": "inactive"}, {"smiles": "Cc1nc(C)c(C)nc1C", "Potency": "inactive"}, {"smiles": "CC(=O)OCC=C(C)C", "Potency": "inactive"}, {"smiles": "C/C=C(\\C)C(=O)O[C@@H]([C@H](O)c1cc2ccc(=O)oc2cc1OC)C(C)(C)O", "Potency": "inactive"}, {"smiles": "C=C(CC[C@@H](O)C(C)(C)O)[C@H]1CC[C@]2(C)[C@@H]1CCC1[C@@]3(C)CC[C@H](O)C(C)(C)C3CC[C@]12C", "note": "(stereo not given in full)", "Potency": "inactive"}, {"smiles": "C=C(C)[C@@H]1CCC2(C(=O)O)CC[C@]3(C)[C@H](CC[C@@H]4[C@@]5(C)CCC(=O)C(C)(C)[C@@H]5CC[C@]43C)[C@@H]12", "note": "(stereo not given in full)", "Potency": "inactive"}, {"smiles": "C[C@]12O[C@H](C[C@@]1(O)C(=O)O)n1c3ccccc3c3c4c(c5c6ccccc6n2c5c31)CNC4=O", "activity change, negative = reduced viability": "-37.8% [at 5.82 µM] (inactive)"}, {"smiles": "CCNC(=O)CCCC=CC[C@@H]1[C@H](C=CC(O)CCc2ccccc2)[C@@H](O)C[C@@H]1O", "note": "(stereo not given in full)", "Potency": "inactive"}, {"smiles": "C=C[C@]1(C)Cc2occ(C)c2C[C@H]1C(=C)C(=O)O", "Potency": "inactive"}, {"smiles": "C=C(C)c1cc2c(ccc3ccc(=O)oc32)o1", "Potency": "inactive"}, {"smiles": "CC12C=CC(=O)C=C1CCC1C2CCC2(C)C(C(=O)CO)CCC12", "note": "(stereo not given)", "Potency": "inactive"}, {"smiles": "COC1C(O)C(O)C(O)C(O)C1O", "note": "(stereo not given)", "Potency": "inactive"}, {"smiles": "Cc1cnnc2ccccc12", "Potency": "inactive"}, {"smiles": "CC/C=C\\CCOC(=O)c1ccccc1", "Potency": "inactive"}, {"smiles": "COc1cc2c(cc1OC)-c1cc3ccc4c(c3c[n+]1CC2)OCO4", "Potency": "inactive"}, {"smiles": "O=CCCc1ccccc1", "Potency": "inactive"}, {"smiles": "CCOC(=O)[C@H](CCc1ccccc1)N[C@@H](C)C(=O)N1CCCC1C(=O)O", "note": "(stereo not given in full)", "Potency": "inactive"}, {"smiles": "OCCNC1CCCc2c1[nH]c1ccc(-c3ccccc3)cc21", "note": "(stereo not given)", "Potency": "inactive"}, {"smiles": "O=C(CCCCO)CCCCCCCC[C@H]1N[C@H](CO)[C@H](O)[C@@H]1O[C@@H]1O[C@H](CO)[C@@H](O)[C@H](O)[C@H]1O", "Potency": "inactive"}, {"smiles": "Nc1nc(Cl)nc2c1ncn2[C@@H]1O[C@H](CO)C(O)[C@H]1O", "note": "(stereo not given in full)", "Potency": "inactive"}, {"smiles": "O=c1c(O)c(-c2cc(O)c(O)c(O)c2)oc2cc(O)ccc12", "Potency": "inactive"}, {"smiles": "COc1cc(CCc2cc(NC(=O)c3ccc(N4C[C@@H](C)N[C@@H](C)C4)cc3)n[nH]2)cc(OC)c1", "Potency": "34.3 µM (active)"}, {"smiles": "COc1cc(C(=O)OC2CC3CCC2(C)C3(C)C)ccc1OC(C)=O", "note": "(stereo not given)", "Potency": "inactive"}, {"smiles": "CC1(C)CC[C@]2(C(=O)O)[C@H](O)C[C@]3(C)C(=CCC4[C@@]5(C)C[C@H](O)[C@H](O)[C@@](C)(CO)C5CC[C@]43C)[C@@H]2C1", "note": "(stereo not given in full)", "Potency": "inactive"}, {"smiles": "COc1ccc2cc1Oc1ccc(cc1)CC1c3cc(c(OC)cc3CCN1C)Oc1c(OC)c(OC)c(OC)c3c1C(C2)N(C)CC3", "note": "(stereo not given)", "Potency": "inactive"}, {"smiles": "CC1CC[C@@]2(OC1)O[C@H]1CC3[C@@H]4C[C@@H](O)[C@@]5(O)C[C@@H](O)[C@H](O)C[C@]5(C)[C@H]4CC[C@]3(C)[C@H]1[C@@H]2C", "note": "(stereo not given in full)", "Potency": "inactive"}, {"smiles": "CC(C)=CCCC(C)CC=O", "note": "(stereo not given)", "Potency": "inactive"}, {"smiles": "COC(=O)c1ccccc1-n1c(C)nc2ccccc2c1=O", "Potency": "inactive"}, {"smiles": "CCCCCCCCCCCCC(=O)CCCCC(=O)O", "Potency": "inactive"}, {"smiles": "COc1cc2ccc(=O)oc2c(O)c1O", "Potency": "inactive"}, {"smiles": "CN[C@H]1[C@@H](O)[C@@H]2O[C@@H]3O[C@H](C)CC(=O)[C@]3(O)O[C@@H]2[C@@H](NC)[C@H]1O", "Potency": "7.69 µM (active)"}, {"smiles": "Cc1[nH]c(C=C2C(=O)Nc3ccc(S(=O)(=O)Cc4c(Cl)cccc4Cl)cc32)c(C)c1C(=O)N1CCC[C@H]1CN1CCCC1", "Potency": "inactive"}, {"smiles": "C=O", "Potency": "inactive"}, {"smiles": "CC(C)CC(=O)OC(C)(C)[C@@H]1Cc2c(ccc3ccc(=O)oc23)O1", "Potency": "inactive"}, {"smiles": "C=C1CCC2C(C)(C)[C@@H](O)CC[C@@]2(C)[C@@H]1COc1ccc2ccc(=O)oc2c1", "note": "(stereo not given in full)", "Potency": "inactive"}, {"smiles": "O=C(/C=C/c1ccccc1)OCCc1ccccc1", "Potency": "inactive"}, {"smiles": "C[C@H](NCc1ccc2c(c1)nc(NC(=O)c1ccc(-c3cn[nH]c3)s1)n2CCc1ccccc1)C(C)(C)C", "Potency": "6.11 µM (active)"}, {"smiles": "CC[C@H](C)/C=C(C)/C=C/C1=CC2=CC(=O)[C@]3(C)OC(=O)[C@@H](C(C)=O)[C@@H]3C2=CO1", "Potency": "inactive"}]}, {"assay": "qHTS for Inhibitors of the Functional Ribonucleoprotein Complex (vRNP) of Lymphocytic Choriomeningitis Arenaviruses (LCMV): Viability assay - alamar blue signal for LCMV Primary Screen (AID 1347085)", "settings": "alamar blue viability counter-screen, LCMV vRNP screen cells; series mostly up to 57.5 µM", "values": [{"smiles": "COc1c2ccoc2c(OC[C@@H](O)C(C)(C)O)c2oc(=O)ccc12", "Potency": "inactive"}, {"smiles": "NC(=O)Nc1ccc(Cl)c(Cl)c1", "Potency": "inactive"}, {"smiles": "Cn1c(=O)c2nncnc2n(C)c1=O", "Potency": "inactive"}, {"smiles": "Cc1nc(C)c(C)nc1C", "Potency": "inactive"}, {"smiles": "CC(=O)OCC=C(C)C", "Potency": "inactive"}, {"smiles": "C/C=C(\\C)C(=O)O[C@@H]([C@H](O)c1cc2ccc(=O)oc2cc1OC)C(C)(C)O", "Potency": "inactive"}, {"smiles": "C=C(CC[C@@H](O)C(C)(C)O)[C@H]1CC[C@]2(C)[C@@H]1CCC1[C@@]3(C)CC[C@H](O)C(C)(C)C3CC[C@]12C", "note": "(stereo not given in full)", "Potency": "inactive"}, {"smiles": "C=C(C)[C@@H]1CCC2(C(=O)O)CC[C@]3(C)[C@H](CC[C@@H]4[C@@]5(C)CCC(=O)C(C)(C)[C@@H]5CC[C@]43C)[C@@H]12", "note": "(stereo not given in full)", "Potency": "inactive"}, {"smiles": "C[C@]12O[C@H](C[C@@]1(O)C(=O)O)n1c3ccccc3c3c4c(c5c6ccccc6n2c5c31)CNC4=O", "activity change, negative = lower viability": "6.16% [at 5.82 µM] (inactive)"}, {"smiles": "CCNC(=O)CCCC=CC[C@@H]1[C@H](C=CC(O)CCc2ccccc2)[C@@H](O)C[C@@H]1O", "note": "(stereo not given in full)", "Potency": "inactive"}, {"smiles": "C=C[C@]1(C)Cc2occ(C)c2C[C@H]1C(=C)C(=O)O", "Potency": "inactive"}, {"smiles": "C=C(C)c1cc2c(ccc3ccc(=O)oc32)o1", "Potency": "inactive"}, {"smiles": "CC12C=CC(=O)C=C1CCC1C2CCC2(C)C(C(=O)CO)CCC12", "note": "(stereo not given)", "Potency": "inactive"}, {"smiles": "COC1C(O)C(O)C(O)C(O)C1O", "note": "(stereo not given)", "Potency": "inactive"}, {"smiles": "Cc1cnnc2ccccc12", "Potency": "inactive"}, {"smiles": "CC/C=C\\CCOC(=O)c1ccccc1", "Potency": "inactive"}, {"smiles": "COc1cc2c(cc1OC)-c1cc3ccc4c(c3c[n+]1CC2)OCO4", "Potency": "inactive"}, {"smiles": "O=CCCc1ccccc1", "Potency": "inactive"}, {"smiles": "CCOC(=O)[C@H](CCc1ccccc1)N[C@@H](C)C(=O)N1CCCC1C(=O)O", "note": "(stereo not given in full)", "Potency": "inactive"}, {"smiles": "OCCNC1CCCc2c1[nH]c1ccc(-c3ccccc3)cc21", "note": "(stereo not given)", "Potency": "inactive"}, {"smiles": "O=C(CCCCO)CCCCCCCC[C@H]1N[C@H](CO)[C@H](O)[C@@H]1O[C@@H]1O[C@H](CO)[C@@H](O)[C@H](O)[C@H]1O", "Potency": "inactive"}, {"smiles": "Nc1nc(Cl)nc2c1ncn2[C@@H]1O[C@H](CO)C(O)[C@H]1O", "note": "(stereo not given in full)", "Potency": "inactive"}, {"smiles": "O=c1c(O)c(-c2cc(O)c(O)c(O)c2)oc2cc(O)ccc12", "Potency": "inactive"}, {"smiles": "COc1cc(CCc2cc(NC(=O)c3ccc(N4C[C@@H](C)N[C@@H](C)C4)cc3)n[nH]2)cc(OC)c1", "Potency": "43.2 µM (active)"}, {"smiles": "COc1cc(C(=O)OC2CC3CCC2(C)C3(C)C)ccc1OC(C)=O", "note": "(stereo not given)", "Potency": "inactive"}, {"smiles": "CC1(C)CC[C@]2(C(=O)O)[C@H](O)C[C@]3(C)C(=CCC4[C@@]5(C)C[C@H](O)[C@H](O)[C@@](C)(CO)C5CC[C@]43C)[C@@H]2C1", "note": "(stereo not given in full)", "Potency": "inactive"}, {"smiles": "COc1ccc2cc1Oc1ccc(cc1)CC1c3cc(c(OC)cc3CCN1C)Oc1c(OC)c(OC)c(OC)c3c1C(C2)N(C)CC3", "note": "(stereo not given)", "Potency": "inactive"}, {"smiles": "CC1CC[C@@]2(OC1)O[C@H]1CC3[C@@H]4C[C@@H](O)[C@@]5(O)C[C@@H](O)[C@H](O)C[C@]5(C)[C@H]4CC[C@]3(C)[C@H]1[C@@H]2C", "note": "(stereo not given in full)", "Potency": "inactive"}, {"smiles": "CC(C)=CCCC(C)CC=O", "note": "(stereo not given)", "Potency": "inactive"}, {"smiles": "COC(=O)c1ccccc1-n1c(C)nc2ccccc2c1=O", "Potency": "inactive"}, {"smiles": "CCCCCCCCCCCCC(=O)CCCCC(=O)O", "Potency": "inactive"}, {"smiles": "COc1cc2ccc(=O)oc2c(O)c1O", "Potency": "inactive"}, {"smiles": "CN[C@H]1[C@@H](O)[C@@H]2O[C@@H]3O[C@H](C)CC(=O)[C@]3(O)O[C@@H]2[C@@H](NC)[C@H]1O", "Potency": "2.43 µM (active)"}, {"smiles": "Cc1[nH]c(C=C2C(=O)Nc3ccc(S(=O)(=O)Cc4c(Cl)cccc4Cl)cc32)c(C)c1C(=O)N1CCC[C@H]1CN1CCCC1", "Potency": "inactive"}, {"smiles": "C=O", "Potency": "inactive"}, {"smiles": "CC(C)CC(=O)OC(C)(C)[C@@H]1Cc2c(ccc3ccc(=O)oc23)O1", "Potency": "inactive"}, {"smiles": "C=C1CCC2C(C)(C)[C@@H](O)CC[C@@]2(C)[C@@H]1COc1ccc2ccc(=O)oc2c1", "note": "(stereo not given in full)", "Potency": "inactive"}, {"smiles": "O=C(/C=C/c1ccccc1)OCCc1ccccc1", "Potency": "inactive"}, {"smiles": "C[C@H](NCc1ccc2c(c1)nc(NC(=O)c1ccc(-c3cn[nH]c3)s1)n2CCc1ccccc1)C(C)(C)C", "Potency": "12.2 µM (active)"}, {"smiles": "CC[C@H](C)/C=C(C)/C=C/C1=CC2=CC(=O)[C@]3(C)OC(=O)[C@@H](C(C)=O)[C@@H]3C2=CO1", "Potency": "inactive"}]}]}
